The source of these data is ChEMBL document CHEMBL4513146, “CO-ADD screening of Karazin Kharkiv National University (Ukraine) compounds”.

One assay has as its system Klebsiella pneumoniae. Particulars: Concentration 32 ug.mL-1;; ASSAY_TEST Inhibition of Bacterial Growth; detection method Absorption (OD600); MEDIA CAMHB; plate type 384well; NBS; CORNING #3640; time 18 hr.
For a further assay, the system named is Candida albicans. The conditions noted are these: Concentration 32 ug.mL-1; ASSAY_TEST Inhibition of Fungal Growth; detection method Absorption (OD530).
In another assay the test system is Cryptococcus neoformans. Particulars: Concentration 32 ug.mL-1; ASSAY_TEST Inhibition of Fungal Growth; detection method Resazurin; Absorption (OD600-OD570); plate type 384well; NBS; CORNING #3640.

Each structure is given as a SMILES string. Measured potencies and affinities stand elsewhere.

Regarding `COc1cc(NC(=O)CSc2nnc3c(=O)n(-c4cccc(OC)c4)ccn23)cc(OC)c1`, the results for the Inhibition in the assay with Klebsiella pneumoniae, in the assay on Candida albicans and with Cryptococcus neoformans were 6.06%, 3.75% and -8.68%, respectively.

Consider `Cn1c(=O)c2ccc(C(=O)NC3CCCC3)cc2n2c(SCc3c(F)cccc3Cl)nnc12`, for which the Inhibition (as a rule, the change of the read-out against control, counted positive when it falls) in the assay on Klebsiella pneumoniae is given as 14.92%; with Candida albicans it was 3.13%; with Cryptococcus neoformans, -23.81%.

For the compound `Cc1ccc(-c2cc3c4nn(CC(=O)N5CCN(c6ccccc6F)CC5)c(=O)n4ccn3n2)cc1C`, the values for the Inhibition in the assay with Klebsiella pneumoniae, with Candida albicans and in the assay with Cryptococcus neoformans were 10.7%, 3.33% and -14.81%, respectively.

Consider `Cc1cc2nn(CC(=O)Nc3ccc(F)cc3F)c(=O)n2c(Nc2ccc(F)c(C)c2)n1`, for which the Inhibition in the assay with Klebsiella pneumoniae was 11.68%; in the assay on Candida albicans it was 11.92%; in the assay with Cryptococcus neoformans it was -8.52%.

Turning to `Cc1ccc(C)c(NC(=O)Cn2nc3c(N4CCCC(C)C4)nccn3c2=O)c1` (stereo not given), the Inhibition is given as 3.52% with Klebsiella pneumoniae, 2.37% in the assay with Candida albicans and -8.1% in the assay with Cryptococcus neoformans.

Take `CC(C)c1nnc2c(=O)n(CC(=O)Nc3ccc(C#N)cc3)c3ccccc3n12`: the Inhibition in the assay on Klebsiella pneumoniae is reported as 6.44%; in the assay with Candida albicans it was 0.24%; in the assay with Cryptococcus neoformans it was -24.39%.

Turning to `Cn1c(=O)c2ccc(C(=O)NC3CCCCC3)cc2n2c(=O)n(Cc3cccc(C(F)(F)F)c3)nc12`, the Inhibition is on record as 16.04% in the assay with Klebsiella pneumoniae, 1.42% with Candida albicans and -24.7% in the assay on Cryptococcus neoformans.

On to `O=C(CSc1nnc2c(=O)n(-c3ccc(Br)cc3)ccn12)Nc1cccc(F)c1`, for which the Inhibition with Klebsiella pneumoniae is 8.72%; in the assay on Candida albicans, 6.18%; in the assay with Cryptococcus neoformans it was -18.67%.

Consider `COc1ccc(CN(c2ccc(OC)cc2)S(=O)(=O)c2ccc3nnc(C)n3c2)cc1`, for which the Inhibition in the assay with Klebsiella pneumoniae is on record as 9.27%; in the assay with Candida albicans it was 0.4%; with Cryptococcus neoformans it was -1.1%.

As to `O=c1c2nnc(-c3ccc([N+](=O)[O-])cc3)n2ccn1-c1ccc(F)c(F)c1`, the Inhibition is recorded as 12.52% in the assay on Klebsiella pneumoniae, 2.2% in the assay with Candida albicans and -9.46% in the assay with Cryptococcus neoformans.

In the case of `Cc1c(Cl)cccc1-n1ccn2c(=O)n(Cc3ccccc3Cl)nc2c1=O`, the Inhibition in the assay on Klebsiella pneumoniae is -1.96%; in the assay on Candida albicans it was -2.16%; in the assay on Cryptococcus neoformans, -12.25%.

Regarding `Cc1cccc(NC(=O)CSc2nnc3ccc(C(=O)Nc4cccc(F)c4)cn23)c1`, the Inhibition in the assay on Klebsiella pneumoniae is 11.26%; in the assay with Candida albicans, 1.08%; with Cryptococcus neoformans, -17.48%.

Regarding `NC(=O)Cn1nc2n(CCC(=O)NC3CCCCC3)c(=O)c3ccccc3n2c1=O`, the Inhibition was 14.53% in the assay on Klebsiella pneumoniae, 0.47% in the assay with Candida albicans and -26.54% with Cryptococcus neoformans.

As for `O=C(Cn1nc2c(N3CCOCC3)nccn2c1=O)Nc1ccccc1Br`, the Inhibition with Klebsiella pneumoniae is on record as 13.49%; in the assay with Candida albicans, 4.41%; with Cryptococcus neoformans, -7.57%.

As to `Cc1nc(-c2ccccc2)cc2nn(CC(=O)Nc3ccc4c(c3)OCO4)c(=O)n12`, the figures for the Inhibition in the assay on Klebsiella pneumoniae, in the assay on Candida albicans and with Cryptococcus neoformans were 6.91%, 0.14% and -7.69%, respectively.

As for `CCOc1ccc(-n2ccn3c(SCC(=O)Nc4ccc(CC)cc4)nnc3c2=O)cc1`, the Inhibition was 16.87% in the assay on Klebsiella pneumoniae, 2.31% in the assay with Candida albicans and -18.11% in the assay on Cryptococcus neoformans.

Turning to `O=c1c2nn(Cc3ccc([N+](=O)[O-])cc3)c(=O)n2ccn1-c1ccccc1`, the values for the Inhibition in the assay with Klebsiella pneumoniae, in the assay with Candida albicans and with Cryptococcus neoformans were 13.17%, 3.56% and -7.73%, respectively.

Consider `Cc1c(Cl)cccc1-n1ccn2c(=O)n(Cc3ccc(F)cc3)nc2c1=O`, for which the Inhibition in the assay on Klebsiella pneumoniae is reported as -1.56%; in the assay with Candida albicans, 6.3%; in the assay with Cryptococcus neoformans, -16.32%.

As for `CSc1cccc(NC(=O)Cn2nc3c(N4CCCC(C)C4)nccn3c2=O)c1` (stereo not given), the Inhibition with Klebsiella pneumoniae is 8.54%; in the assay with Candida albicans, 6.43%; in the assay with Cryptococcus neoformans, -37.15%.

`COc1cccc(CNC(=O)CSc2nnc3c(=O)n(-c4ccccc4)ccn23)c1OC`: the values for the Inhibition in the assay on Klebsiella pneumoniae, in the assay on Candida albicans and with Cryptococcus neoformans were 8.24%, -1.2% and -16.17%, respectively.

Consider `COc1ccc(-c2cc3c4nnc(CCC(=O)NCc5ccc6c(c5)OCO6)n4ccn3n2)cc1`, for which the Inhibition with Klebsiella pneumoniae is recorded as 9.82%; in the assay with Candida albicans it was 3.53%; with Cryptococcus neoformans it was -3.36%.

As for `COc1ccc(NC(=O)Cn2nc3ccc(SC4CCCCC4)nn3c2=O)cc1OC`, the Inhibition in the assay with Klebsiella pneumoniae is reported as 8.74%; with Candida albicans, 4.98%; in the assay on Cryptococcus neoformans it was -24.6%.

As to `O=C(Cn1nc2c(N3CCOCC3)nccn2c1=O)NCc1ccc(C(F)(F)F)cc1`, the Inhibition in the assay with Klebsiella pneumoniae is 3.05%; in the assay on Candida albicans, 1.76%; with Cryptococcus neoformans it was -5.37%.

`Cc1cc2nn(CC(=O)Nc3ccccc3C)c(=O)n2c(Nc2ccc(F)c(C)c2)n1`: the Inhibition in the assay with Klebsiella pneumoniae is on record as 13.6%; in the assay with Candida albicans, 21.67%; in the assay with Cryptococcus neoformans, -6.31%.

Consider `Cc1ccc(CNC(=O)Cn2nc3c(SC4CCCCC4)nccn3c2=O)cc1`, for which the Inhibition in the assay with Klebsiella pneumoniae is on record as 14.28%; in the assay with Candida albicans it was -1.05%; in the assay with Cryptococcus neoformans, -11.99%.

For the compound `COc1ccc(C(=O)CSc2nnc3c(=O)n(-c4ccc(F)c(F)c4)ccn23)cc1OC`, the Inhibition in the assay on Klebsiella pneumoniae is recorded as 11.04%; with Candida albicans it was 3.34%; with Cryptococcus neoformans it was -3.67%.

On to `O=C(CSc1nnc2c3cc(-c4ccc(F)cc4)nn3ccn12)Nc1ccccc1C(F)(F)F`, for which the figures for the Inhibition in the assay on Klebsiella pneumoniae, with Candida albicans and with Cryptococcus neoformans were -6.96%, 5.14% and -18.14%, respectively.

As to `Cc1nnc2ccc(S(=O)(=O)N(Cc3cccc(Cl)c3)c3ccc(F)cc3)cn12`, the results for the Inhibition in the assay on Klebsiella pneumoniae, with Candida albicans and in the assay on Cryptococcus neoformans were 8%, 2.21% and -6.34%, respectively.

Take `COc1ccc(NC(=O)Cn2nc3c(N4CCCC(C)C4)nccn3c2=O)cc1OC` (stereo not given): the Inhibition with Klebsiella pneumoniae is given as -1.27%; with Candida albicans, -0.12%; in the assay on Cryptococcus neoformans, -7.35%.

Regarding `CC(C)CCn1c(=O)c2sccc2n2c(=O)n(Cc3c(F)cccc3Cl)nc12`, the figures for the Inhibition in the assay with Klebsiella pneumoniae, in the assay with Candida albicans and in the assay on Cryptococcus neoformans were 12.18%, 9.98% and -27.55%, respectively.
